Test results from PubChem BioAssay.
Activity calls are given as the source filed them.

Legend:
Albumin (Bos taurus) = Albumin (Bos taurus) (UniProt P02769); assay: bovine serum albumin binders on microarray, profiling panel, artefact control for SMM control protein annotation, biochemical, small-molecule microarray, Alexa647 label, 635/667 nm fluorescence (AID 1118); conditions: BSA-A647 binding, fluorescence 635 nm, higher = more signal;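 note: score merges 667 nm emission intensity and signal-to-noise per printed compound spot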
Albumin (Bos taurus), sequence (P02769 whole entry, looked up): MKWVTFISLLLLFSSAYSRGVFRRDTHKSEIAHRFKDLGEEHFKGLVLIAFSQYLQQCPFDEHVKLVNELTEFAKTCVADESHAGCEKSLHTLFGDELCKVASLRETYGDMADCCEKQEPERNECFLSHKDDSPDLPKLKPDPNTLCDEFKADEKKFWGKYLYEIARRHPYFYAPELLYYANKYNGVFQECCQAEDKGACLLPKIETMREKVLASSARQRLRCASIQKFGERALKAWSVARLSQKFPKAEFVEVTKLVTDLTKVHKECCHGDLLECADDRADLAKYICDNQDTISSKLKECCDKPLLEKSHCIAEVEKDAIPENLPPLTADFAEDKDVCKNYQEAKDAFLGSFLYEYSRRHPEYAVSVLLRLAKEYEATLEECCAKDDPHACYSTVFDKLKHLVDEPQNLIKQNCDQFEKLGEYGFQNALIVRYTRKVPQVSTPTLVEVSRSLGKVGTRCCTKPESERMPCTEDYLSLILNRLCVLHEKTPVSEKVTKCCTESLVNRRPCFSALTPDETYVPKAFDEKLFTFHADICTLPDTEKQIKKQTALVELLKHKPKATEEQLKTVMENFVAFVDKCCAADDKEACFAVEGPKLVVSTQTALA

[1] = small-molecule microarray binders of probe aXIP, primary screen, biochemical, NeuroSMM set, 635/667 nm fluorescence (AID 1119); conditions: higher = more signal, called active from +8 up or from −8 down;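 note: probe is the protein aXip251-270 applied at 1 µg/mL to compound-printed slides; binding of probe to printed compounds measured as 667 nm fluorescence plus signal to noise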
[2] = small-molecule binders of probe aNOTCH3, primary screen, biochemical, small-molecule microarray, 635/667 nm fluorescence (AID 1120); conditions: higher = more signal;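 note: probe is a biotin-tagged antibody raised against NOTCH3 rather than NOTCH3 protein; score merges spot fluorescence near 667 nm with spot signal to noise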
[3] = small-molecule binders of probe aNOTCH2, primary screen, biochemical, small-molecule microarray, 635/667 nm fluorescence (AID 1121); conditions: higher = more signal;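 note: score merges feature fluorescence read at 667 nm with its signal to noise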
[4] = target: Carbonic anhydrase 2 (Homo sapiens) (UniProt P00918); assay: CAII small-molecule binders, profiling panel, biochemical, small-molecule microarray, Alexa647-labelled CAII (AID 1122); conditions: CAII-A647 binding fluorescence, higher = more signal
[5] = COS7 lysate on small-molecule microarray, probe aHis, 635 nm (AID 1123); conditions: COS7 cell lysate, fluorescence, higher = more signal;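 note: z-score combines 667nm fluorescence intensity with signal-to-noise per printed compound spot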
[6] = compound binding in COS7 lysate, probe aLAP1, primary screen, cell lysate, small-molecule microarray (AID 1124); conditions: probe aLAP1, fluorescence, higher = more signal;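 note: lysate comes from COS7 cells expressing LAP1 and is applied at 0.3 µg/mL; score merges spot fluorescence near 667 nm with signal-to-noise over triplicate slides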
Sam68 (KHDRBS1) = assay: Sam68 small-molecule binders, primary screen, biochemical, small-molecule microarray, 635 nm fluorescence (AID 1125); conditions: small-molecule microarray binding, higher = more signal;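 note: score merges 667 nm channel intensity with signal to noise over triplicate slides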
[7] = test system: Chordin-like protein 2 (CHRDL2); assay: CHRDL2 small-molecule binders, primary screen, biochemical, small-molecule microarray, 635 nm fluorescence (AID 1126); conditions: small-molecule microarray binding, fluorescence 635 nm; higher = more signal;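 note: printed compound slides probed with Chrdl2 protein at 4 µg/mL for 1 h at 4 C; score merges 667 nm emission intensity with signal to noise over three replicate slides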
[8] = target: Concanavalin-A (Canavalia ensiformis) (UniProt P02866); assay: ConA small-molecule binders, primary screen, artefact control for SMM control protein annotation, biochemical, small-molecule microarray, Alexa647 label, 635 nm (AID 1127); conditions: ConA-A647 binding fluorescence, higher = more signal;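 note: z combines 667 nm emission intensity with signal-to-noise across three replicate slides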
Concanavalin-A (Canavalia ensiformis), sequence (P02866 whole entry, looked up): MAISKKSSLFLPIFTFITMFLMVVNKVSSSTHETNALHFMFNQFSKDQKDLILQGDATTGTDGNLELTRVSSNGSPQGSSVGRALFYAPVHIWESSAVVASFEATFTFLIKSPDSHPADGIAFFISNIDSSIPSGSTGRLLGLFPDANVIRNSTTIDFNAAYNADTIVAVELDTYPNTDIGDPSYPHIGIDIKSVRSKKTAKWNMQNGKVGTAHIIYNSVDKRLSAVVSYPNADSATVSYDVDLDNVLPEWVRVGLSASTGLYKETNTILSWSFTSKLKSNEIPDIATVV

Compound | composite z-score (Albumin (Bos taurus)) | composite Z-score [1] | composite z-score [2] | composite z-score [3] | composite z-score [4] | composite z-score [5] | composite z-score [6] | composite z-score (Sam68 (KHDRBS1)) | composite z-score [7] | composite z-score [8]
COC(=O)[C@@]1(Cc2ccc(F)cc2)[C@H]2c3cc(C(=O)N4CCCC4)n(Cc4ccccc4)c3C[C@H]2CN1C(=O)c1ccccc1 | 0.946 | 1.06 (inactive) | 0.23 | 0.0291 | 0.793 | 2.25 | 0.65 | 0.253 | -1.32 | 0.428
NC(=O)[C@H]1[C@@H]2C(=O)O[C@@H](c3ccccc3)[C@@H](c3ccccc3)N2[C@@H](c2ccc(O)cc2)[C@]12C(=O)Nc1ccc(C#CC3(O)CCCCCC3)cc12 | 0.0474 | 0.467 (inactive) | 0.205 | -0.0859 | 0.51 | 2.63 | 0.807 | 1.29 | 0.412 | 1.12
COCCCNC(=O)[C@@]1(Cc2ccccc2N=[N+]=[N-])N=C(c2ccc(OCCCO)cc2)O[C@H]1c1ccccc1CN=[N+]=[N-] | 0.771 | 0.103 (inactive) | 0.315 | 0.034 | 0.697 | 2.69 | 0.565 | 1.29 | -0.508 | 1.01
C[N+](C)(C)CCCCCCNC(=O)[C@@H]1C[C@@H]2C(=O)NCC(=O)N2[C@@H]1c1cccc(OCCO)c1 | -0.205 | 0.605 (inactive) | -0.0338 | -0.14 | 0.656 | 1.1 | -0.426 | 0.73 | 1.31 | 1.15
COc1ccccc1CN1C(=O)c2ccccc2[C@@H](C(=O)NCC(C)C)[C@@H]1c1ccc(CO)cc1 | -0.325 | 0.0829 (inactive) | -0.236 | -0.0226 | 0.623 | 0.368 | 0.537 | -0.134 | 0.0987 | 0.358
COc1ccc([Si](C)(C)[C@@H]2[C@@H](CCO)O[C@]3(C(=O)N(Cc4ccccc4)c4ccc(N5CCCCC5=O)cc43)[C@H]2C)cc1 | 0.375 | -0.364 (inactive) | 0.924 | -0.108 | 0.08 | 0.72 | 0.0284 | 1.31 | 0.212 | 1.12
C=CCN1C(=O)[C@@]2(O[C@@H](CCn3cc([C@H](O)c4ccccc4)nn3)[C@H]([Si](C)(C)c3ccc(OC)cc3)[C@H]2C)c2cc(NC(=O)c3ccc(OC)cc3)ccc21 | -0.105 | -0.0277 (inactive) | -0.0932 | -0.173 | 0.148 | 0.637 | 0.0719 | 1.03 | 0.271 | 0.713
O=C(CS)NCCCCCNC(=O)[C@@H]1C[C@@H]2C(=O)N3CCC[C@H]3C(=O)N2[C@@H]1c1ccc(O)cc1 | -0.683 | 0.647 (inactive) | -0.0587 | -0.151 | 0.636 | 1.86 | 0.363 | 0.928 | -0.0012 | 1.15
C=CCC(OC(C)=O)[C@@H]1[C@@H](N(Cc2ccc(-c3ccccc3)cc2)C(=O)c2cccc3ccccc23)c2cc(OCCCO)ccc2N1C(=O)c1ccc2ccccc2n1 (stereo not given in full) | 0.028 | -0.119 (inactive) | 0.0306 | -0.16 | 0.212 | 0.621 | 0.546 | -0.168 | 0.165 | -0.0782
COC(=O)[C@@]1(Cc2ccccc2)[C@H]2c3cc(C(=O)N(C)C)n(Cc4ccccn4)c3C[C@H]2CN1C(=O)c1ccccc1 | 0.723 | 0.146 (inactive) | 0.127 | 0.269 | 0.971 | 3.31 | 1.22 | 1.03 | -1.4 | 1.08
COCCCNC(=O)[C@@]1(C)c2ccccc2C(=O)N(c2ccc(C)cn2)[C@H]1c1ccc(CO)cc1 | 0.537 | -0.333 (inactive) | -0.463 | -0.135 | 0.789 | -0.317 | 0.406 | -0.225 | -0.889 | -0.731
C[N+](C)(C)CCCC[C@@H]1NC(=O)[C@@H]2C[C@H](C(=O)NCCCCCNC(=O)CS)[C@H](c3cccc(OCCO)c3)N2C1=O | 0.666 | 0.0831 (inactive) | 0.0287 | -0.0662 | 0.399 | 0.46 | -0.343 | 0.765 | 0.361 | 0.88
COC(=O)c1c(CC[C@@H](CO)NC(=O)N[C@@H](C)Cn2cc(C3(O)CCCC3)nn2)oc(C(C)=O)c1C(=O)OC | 0.815 | 0.42 (inactive) | 0.276 | -0.204 | 0.672 | 2.66 | 0.0377 | 0.481 | -0.425 | 0.484
COCCOC(=O)N1C(=O)[C@@]2(c3cc(C#CCNC(N)=O)ccc31)[C@H](C(N)=O)[C@H]1C(=O)O[C@H](c3ccccc3)[C@H](c3ccccc3)N1[C@@H]2c1ccc(OCCO)cc1 | -0.217 | 0.462 (inactive) | 0.276 | -0.0979 | 0.52 | 0.475 | 0.53 | 0.815 | 1.03 | 1.09
CC(C)N1C(=O)c2ccccc2[C@](C)(C(=O)O)[C@@H]1c1ccc(CO)cc1 | 0.401 | -0.158 (inactive) | -0.103 | 0.16 | 0.326 | 0.119 | 0.755 | -0.769 | -1.49 | -0.0545
CN(C)C(=O)[C@@]1(CCC(=O)OC(C)(C)C)N=C(c2ccc(OCCCO)cc2)O[C@H]1c1ccccc1N=[N+]=[N-] | 1.03 | 0.0421 (inactive) | 0.315 | -0.0129 | 0.812 | 3.31 | 1.25 | 1.3 | -0.18 | 1.11

Compound | composite z-score (Albumin (Bos taurus)) | composite Z-score [1] | composite z-score [2] | composite z-score [3] | composite z-score [4] | composite z-score [5] | composite z-score [6] | composite z-score (Sam68 (KHDRBS1)) | composite z-score [7] | composite z-score [8]
COCCCNC(=O)[C@]1(Cc2ccccc2)N=C(c2ccc(OCCCO)cc2)O[C@@H]1c1ccccc1N=[N+]=[N-] | 0.855 | 0.454 (inactive) | 0.0999 | -0.106 | 0.502 | 0.0137 | 0.287 | 1.29 | -0.26 | 1.1
CCOC(=O)C[C@H]1[C@H](OC(=O)c2ccc(C(=O)c3ccccc3)cc2)[C@@H](NC(=O)C2CCCCC2)c2cc(OCCCO)ccc2N1C(=O)Cc1ccc(OC)cc1 | 0.442 | 0.442 (inactive) | 0.18 | 0.208 | 0.106 | 0.954 | 1.04 | 0.693 | 0.386 | 0.312
O=C1O[C@H](c2ccccc2)[C@H](c2ccccc2)N2[C@H]1[C@@H](C(=O)N1CCCCCCC1)[C@]1(C(=O)Nc3ccc(C#CCCO)cc31)[C@H]2c1ccc(OCCO)cc1 | 0.853 | 10.2 (active) | 2.34 | 1.12 | 1.11 | 5.12 | 1.12 | 1.37 | 1.62 | 1.19
COCCOC(=O)N1C(=O)[C@@]2(c3cc(C#CCC(C(=O)OC)C(=O)OC)ccc31)[C@H](c1ccc(OCCO)cc1)N1[C@H](c3ccccc3)[C@H](c3ccccc3)OC(=O)[C@H]1[C@@H]2C(N)=O | 0.84 | 0.674 (inactive) | -0.0077 | 0.0264 | 0.57 | 2.82 | 1.02 | 1.29 | 0.474 | 1.15
CC(C)CNC(=O)[C@@]1(c2ccc([N+](=O)[O-])cc2)CC(=O)N(C(C)C)[C@@H]1c1ccc(CO)cc1 | 0.1 | 1 (inactive) | -0.273 | -0.161 | 0.735 | 1.59 | 0.664 | 0.3 | -2.39 | 0.0801
C[N+](C)(C)CCCC[C@@H]1NC(=O)[C@@H]2C[C@H](C(=O)O)[C@H](c3cccc(OCCO)c3)N2C1=O | -1.33 | 1.31 (inactive) | -0.324 | 0.0022 | 0.49 | 0.64 | 0.303 | -0.0913 | 0.451 | 1.02
CC(C)C[C@@H]1NC(=O)[C@@]23C(=O)N[C@@H](Cc4ccccc4)C2[C@H](C)[C@@]2(C)O[C@H]2C3/C=C/C/C=C\CNC(=O)[C@@H]2CCCN2C1=O (stereo not given in full) | 0.777 | 0.572 (inactive) | -0.0026 | -0.129 | 0.391 | -0.351 | 0.339 | -0.747 | 0.698 | -0.838
COCCOC(=O)N1C(=O)[C@@]2(c3cc(C#CCNC(N)=O)ccc31)[C@H](C(=O)N1CCCCCCC1)[C@H]1C(=O)O[C@H](c3ccccc3)[C@H](c3ccccc3)N1[C@@H]2c1ccc(OCCO)cc1 | 0.27 | 0.32 (inactive) | 0.331 | 0.0245 | 0.244 | 0.46 | 1.32 | 0.653 | 0.298 | 0.979
O=C1O[C@@H](c2ccccc2)[C@@H](c2ccccc2)N2[C@@H](c3ccc(O)cc3)[C@]3(C(=O)Nc4ccc(C#CC5=CCCCC5)cc43)[C@@H](C(=O)Nc3nc4ccccc4s3)[C@H]12 | 0.787 | -0.199 (inactive) | 0.887 | 0.47 | 0.58 | 2.03 | 0.784 | 1.29 | 0.842 | 1.1
CN(C)CCCCCCNC(=O)[C@@H]1C[C@@H]2C(=O)NCC(=O)N2[C@@H]1c1ccc(O)cc1 | -0.671 | 2.25 (inactive) | 0.173 | -0.126 | 0.683 | 2.86 | 0.328 | 1.33 | 1.4 | 1.21
CC(C)=CCCC(C)=CC(O)C1C=CC2C(=O)N(c3ccccc3)C(=O)C2N1Nc1ccc([N+](=O)[O-])cc1 (stereo not given) | 1.01 | 0.649 (inactive) | 0.155 | -0.0697 | 0.856 | 2.77 | 0.167 | 1.35 | -1 | 1.14
COCCOC(=O)N1C(=O)[C@@]2(c3cc(C#CCNC(N)=O)ccc31)[C@H](c1ccc(OCCO)cc1)N1[C@H](c3ccccc3)[C@H](c3ccccc3)OC(=O)[C@H]1[C@@H]2C(=O)N1CCN(c2ncccn2)CC1 | 0.358 | 0.764 (inactive) | 0.31 | 0.09 | 0.2 | 0.887 | 0.558 | 1.29 | 0.908 | 1.11
[N-]=[N+]=NCc1ccccc1C[C@@]1(C(=O)NCCN2CCOCC2)N=C(c2ccc(OCCCO)cc2)O[C@@H]1c1ccccc1CN=[N+]=[N-] | 0.511 | -0.0957 (inactive) | 0.338 | 0.12 | 0.568 | 2.23 | 0.0232 | 1.31 | 0.139 | 1.06
CO[C@H]1O[C@H](CO)[C@@H](OC(=O)Nc2ccc(C(F)(F)F)cc2)[C@H](OC(=O)Nc2ccccc2)[C@H]1OC(=O)Nc1ccccc1 | 0.868 | -0.465 (inactive) | 0.248 | 0.0083 | 0.565 | 2.68 | 0.494 | 1.3 | -0.42 | 1.21
CC1C=C(CCCO)C=C(C(=O)OCCS(C)(=O)=O)C(C(=O)OCCS(C)(=O)=O)=CN1Cc1cccc(OC(F)(F)F)c1 (stereo not given) | 1.03 | -0.115 (inactive) | 0.0929 | 0.0231 | 0.749 | 2.22 | 1.11 | 1.21 | -0.815 | 1.08
